From PubChem
HT1080 IDH1KD tx: qHTS for induction of synthetic lethality in tumor cells producing 2HG: qHTS for the HT-1080-IDH1KD cell line; Potency, µM (series often up to 46.1 µM), inactives show at the top dose activity, negative = toxicity, most hits filed as cytotoxic; 360,000 compounds, 2% hits; HT-1080 IDH1 knockdown viability, ATP luminescence, 48 h; AID 686971, 2013;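 note: potency is the fitted concentration of half-maximal effect; 0% = DMSO wells and -100% = cell-free medium wells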
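Cytotoxicity counter-line: IDH1KD HT-1080, 48 h, CellTiter-Glo. Curves classed by r2, magnitude and activity.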
HT1080NT lethal: qHTS for induction of synthetic lethality in tumor cells producing 2HG: qHTS for the HT-1080-NT fibrosarcoma cell line. HT-1080-NT fibrosarcoma viability, CellTiter-Glo ATP luminescence, 48 h. Potency, µM (series often up to 46.1 µM), inactives show at the highest dose activity, negative = less viability, usual class: cytotoxic. 360,000 compounds, 1.6% hits;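 note: NT is the 2HG producing partner of a matched IDH1 knockdown line; potency is the fitted concentration of half-maximal effect; 0% = DMSO-treated cells and -100% = media-only wells without cells; nearly all actives have a fitted effect of over 55% in size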
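750 cells/well, RPMI + 5% FBS; 2 h settle, compound pin-transfer, 48 h at 37 degrees C. CellTiter-Glo 10 min RT, luminescence. Normalized to DMSO and media-only wells.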
DT40 TDP1 CPT: qHTS for Inhibitors of human tyrosyl-DNA phosphodiesterase 1 (TDP1): qHTS in cells in presence of CPT; Potency, µM (titrated, usually from 46.2 µM), for the others: at the top dose activity change, negative = growth inhibition, usual class: inhibitors; chicken DT40 Tdp1-/-;hTDP1 cells + 20 nM CPT, ATP luminescence, 48 h; 420,000 compounds, 12% hits; note: potency is the fitted concentration of half-maximal effect; nearly all actives have a fitted effect of over 55% in size
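Chicken DT40 Tdp1-/- cells stably complemented with human TDP1 were seeded at 400 cells/well in medium containing 20 nM camptothecin, exposed to pin-transferred compounds, and grown at 37 °C for at least 48 hr. Viability was read as ATP luminescence.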
IL-1B inflam inh: qHTS for Inhibitors of Inflammasome Signaling: IL-1-beta AlphaLISA Primary Screen | THP-1 LPS/ATP IL-1B secretion, AlphaLISA, 16 h; hits give low values | activity change, % at 57.5 µM | 360,000 compounds, 4.7% hits; in the data active = activity change below about -50%; inconclusive = mostly about -30% to -49%
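THP-1 cells pretreated 1 hr with compounds (up to 57.5 uM final), then stimulated with LPS (250 ng/mL final) plus ATP (1.25 mM final); secreted IL-1B measured by AlphaLISA after 16 hr, decreased signal indicating inhibition.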
DT40 TDP1 no CPT: qHTS for Inhibitors of human tyrosyl-DNA phosphodiesterase 1 (TDP1): qHTS in cells in absence of CPT | DT40 Tdp1-/- hTDP1 cells, no CPT, ATP luminescence, 48 h | Potency, µM (highest dose often 46.2 µM), for inactives: at the highest dose activity change, negative = growth inhibition, actives largely listed as inhibitors | 420,000 compounds, 15% hits | AID 686978, 2013; note: potency is the fitted concentration of half-maximal effect; nearly all actives have a fitted effect of over 55% in size
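Compound effects on proliferation are scored in DT40 Tdp1-/-;hTDP1 cells in the absence of CPT. ATP levels (CellTiter-Glo luminescence) are recorded after a ≥48 hr, 37 °C incubation.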
* marks the source's active call; other numbers are inactive results; [ ] = another dose, or the depositor's remark. Compounds with a hit are over-represented: about 19% of the library has one in this group of screens. Unless noted, calls come from the whole dose curve; as a rule, active = well fitted curve in the direction sought with a large enough effect; inconclusive = small, poorly fitted or top-dose-only effect, or another doubt; inactive = no such curve, though single readings can be large; an effect the other way counts as inactive or inconclusive. Unless noted, % is set by controls: 0 for no effect and ±100 for the full control effect.

Screening CCC(OC(=O)c1cccs1)C(=O)NCc1ccc(C)cc1 (configuration not stated) returned HT1080 IDH1KD tx 11%, HT1080NT lethal 14%, DT40 TDP1 CPT -10%, IL-1B inflam inh 31 and DT40 TDP1 no CPT 4%.
COC(=O)c1ccc(CNC(=O)/C=C/[C@H]2O[C@@H](n3cc(C)c(=O)[nH]c3=O)C[C@@H]2O)cc1 was read as HT1080 IDH1KD tx 13%, HT1080NT lethal 13%, DT40 TDP1 CPT -7%, IL-1B inflam inh 10 and DT40 TDP1 no CPT -1%.
`O=C(NCCc1csc(-c2cccnc2)n1)c1cccc2ccccc12` gave HT1080 IDH1KD tx -3%, HT1080NT lethal -22%, DT40 TDP1 CPT 16µM*, IL-1B inflam inh -1 and DT40 TDP1 no CPT 23µM*.
CC(=O)Nc1cc2cc(NS(=O)(=O)c3ccc(C)cc3)ccc2oc1=O was read as HT1080 IDH1KD tx 1%, HT1080NT lethal 0%, DT40 TDP1 CPT -9%, IL-1B inflam inh -10 and DT40 TDP1 no CPT -10%.
For CCN(CCNC(=O)C1CCN(Cc2nc(-c3ccc(Cl)cc3)oc2C)CC1)c1ccccc1 the results were HT1080 IDH1KD tx inconclusive, HT1080NT lethal inconclusive, DT40 TDP1 CPT 23µM*, IL-1B inflam inh -54* and DT40 TDP1 no CPT 18µM*.
`O=C1CS/C(=N/N=C/c2cccs2)N1` gave HT1080 IDH1KD tx 1%, HT1080NT lethal 13%, DT40 TDP1 CPT 8%, IL-1B inflam inh 10 and DT40 TDP1 no CPT 3%.
`CCS(=O)(=O)c1ccc(C(=O)NC2CC2)c(Cl)c1Cl` gave HT1080 IDH1KD tx -2%, HT1080NT lethal 17%, DT40 TDP1 CPT -7%, IL-1B inflam inh 0 and DT40 TDP1 no CPT -7%.
`COc1ccc(C(CCN2CCN(c3ccccc3)CC2)c2c(OC)cc(OC)c3c(-c4ccccc4)cc(=O)oc23)cc1` (configuration not stated) gave HT1080 IDH1KD tx -2%, HT1080NT lethal -6%, DT40 TDP1 CPT inconclusive, IL-1B inflam inh 4 and DT40 TDP1 no CPT inconclusive.
NC(=NCc1ccccc1)NC(=O)c1nc(Cl)c(N)nc1N was read as HT1080 IDH1KD tx inconclusive, HT1080NT lethal inconclusive, DT40 TDP1 CPT 10µM*, IL-1B inflam inh -61* and DT40 TDP1 no CPT 23µM*.
CS(=O)(=O)c1cccc(NC(=O)CSc2nnc3n2CCCCC3)c1 was read as HT1080 IDH1KD tx 1%, HT1080NT lethal 5%, DT40 TDP1 CPT 29%, IL-1B inflam inh 4 and DT40 TDP1 no CPT 6%.
`COc1cc2ccccc2cc1C(=O)N1CCN(c2nc3c(F)cccc3s2)CC1` gave DT40 TDP1 CPT 21µM* and DT40 TDP1 no CPT 16µM*.
CCOC(=O)c1nn2c(C(F)(F)F)cc(-c3ccc(OC)cc3)nc2c1Br was read as HT1080 IDH1KD tx 5%, HT1080NT lethal 8%, DT40 TDP1 CPT inconclusive, IL-1B inflam inh 12 and DT40 TDP1 no CPT inconclusive.
For COC(=O)C[C@H]1CC[C@H](NC(=O)Nc2ccccc2OC)[C@@H](CO)O1 the results were HT1080 IDH1KD tx 9%, HT1080NT lethal 22%, DT40 TDP1 CPT -3%, IL-1B inflam inh -10 and DT40 TDP1 no CPT -8%.
O=C(CCNC(=O)N1CC(=O)Nc2ccccc21)NCc1ccccc1Cl was read as HT1080 IDH1KD tx 4%, HT1080NT lethal -1%, DT40 TDP1 CPT inconclusive, IL-1B inflam inh -8 and DT40 TDP1 no CPT 13µM*.
O=C(N/N=C\c1ccccn1)c1ccccc1O was read as HT1080 IDH1KD tx inconclusive, HT1080NT lethal -3%, DT40 TDP1 CPT 15µM*, IL-1B inflam inh -123* and DT40 TDP1 no CPT inconclusive.
Screening O=C(Nc1cccc(Cl)c1Cl)c1csc([C@H]2C[C@H](O)[C@@H](CO)O2)n1 returned HT1080 IDH1KD tx 20%, HT1080NT lethal 1%, DT40 TDP1 CPT 15µM*, IL-1B inflam inh -23 and DT40 TDP1 no CPT inconclusive.
Screening CCOc1ccc2[nH]c3c(NCCOC)ncnc3c2c1 returned HT1080 IDH1KD tx -1%, HT1080NT lethal 1%, DT40 TDP1 CPT inconclusive, IL-1B inflam inh 1 and DT40 TDP1 no CPT -24%.
Cc1ccc(N=Nc2[nH]c3ccccc3c2O)cc1 was read as HT1080 IDH1KD tx 4%, HT1080NT lethal 5%, DT40 TDP1 CPT -1%, IL-1B inflam inh 4 and DT40 TDP1 no CPT -3%.
For Cc1ccc(S(=O)(=O)c2c(COC(=O)c3ccc(Cl)cc3)c(-c3ccccc3)nn2C)cc1 the results were HT1080 IDH1KD tx 13%, HT1080NT lethal 7%, DT40 TDP1 CPT 16µM*, IL-1B inflam inh 0 and DT40 TDP1 no CPT inconclusive.
Cc1ccc(S(=O)(=O)C2C(=O)N(C)C3(C)CC2c2ccccc2O3)cc1 (configuration not stated) was read as HT1080 IDH1KD tx 14%, HT1080NT lethal inconclusive, DT40 TDP1 CPT -24%, IL-1B inflam inh 0 and DT40 TDP1 no CPT 16µM*.
`O=C(c1cccs1)c1no[n+]([O-])c1C(=O)c1cccs1` gave HT1080 IDH1KD tx inconclusive, HT1080NT lethal 18µM*, DT40 TDP1 CPT 1.8µM*, IL-1B inflam inh -97* and DT40 TDP1 no CPT 2.3µM*.
Screening CCOc1ccccc1C1C(C(=O)Nc2ccccc2OC)=C(C)Nc2nc3ccccc3n21 (configuration not stated) returned DT40 TDP1 CPT 3% and DT40 TDP1 no CPT -17%.
For Cc1ccc(S(=O)(=O)c2cc(OC(=O)c3ccco3)ccc2OC(=O)c2ccco2)cc1 the results were HT1080 IDH1KD tx -6%, HT1080NT lethal -2%, DT40 TDP1 CPT inconclusive, IL-1B inflam inh 4 and DT40 TDP1 no CPT 16µM*.
N#C/C(=C\c1cccc([N+](=O)[O-])c1)C(=O)NCc1cccnc1 was read as HT1080 IDH1KD tx 7%, HT1080NT lethal 6%, DT40 TDP1 CPT 21µM*, IL-1B inflam inh 13 and DT40 TDP1 no CPT 21µM*.
`C/C(=N\NC(=O)C1CCCC1)c1ccc(NC(=O)C(F)(F)F)cc1` gave HT1080 IDH1KD tx inconclusive, HT1080NT lethal inconclusive, DT40 TDP1 CPT -7%, IL-1B inflam inh inconclusive and DT40 TDP1 no CPT -14%.
`COc1cc(CCCN2CCNC[C@H]2Cc2cccc3ccccc23)cc(OC)c1OC` gave HT1080 IDH1KD tx 6%, HT1080NT lethal 3%, DT40 TDP1 CPT inconclusive, IL-1B inflam inh -12 and DT40 TDP1 no CPT inconclusive.
